# Experimental data from article PMC4336329 (PLoS ONE, 2015).
# About 14,000 (4.5%) of roughly 310,000 compounds showed an effect of 50% or more. The effect is printed as a negative number. For the sample, strong results were picked, then their nearest neighbours and some compounds at random.
# Target: human ether-à-go-go-related gene (hERG) potassium channel (human, UniProt Q12809)
# Experiment: primary screen, population patch clamp on CHO cells stably expressing hERG; higher = less effect of the substance
# 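Note: peak tail current of the secondary pulse compared with the same well before compound.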
# Sequence of human ether-à-go-go-related gene (hERG) potassium channel (Q12809 whole entry, looked up): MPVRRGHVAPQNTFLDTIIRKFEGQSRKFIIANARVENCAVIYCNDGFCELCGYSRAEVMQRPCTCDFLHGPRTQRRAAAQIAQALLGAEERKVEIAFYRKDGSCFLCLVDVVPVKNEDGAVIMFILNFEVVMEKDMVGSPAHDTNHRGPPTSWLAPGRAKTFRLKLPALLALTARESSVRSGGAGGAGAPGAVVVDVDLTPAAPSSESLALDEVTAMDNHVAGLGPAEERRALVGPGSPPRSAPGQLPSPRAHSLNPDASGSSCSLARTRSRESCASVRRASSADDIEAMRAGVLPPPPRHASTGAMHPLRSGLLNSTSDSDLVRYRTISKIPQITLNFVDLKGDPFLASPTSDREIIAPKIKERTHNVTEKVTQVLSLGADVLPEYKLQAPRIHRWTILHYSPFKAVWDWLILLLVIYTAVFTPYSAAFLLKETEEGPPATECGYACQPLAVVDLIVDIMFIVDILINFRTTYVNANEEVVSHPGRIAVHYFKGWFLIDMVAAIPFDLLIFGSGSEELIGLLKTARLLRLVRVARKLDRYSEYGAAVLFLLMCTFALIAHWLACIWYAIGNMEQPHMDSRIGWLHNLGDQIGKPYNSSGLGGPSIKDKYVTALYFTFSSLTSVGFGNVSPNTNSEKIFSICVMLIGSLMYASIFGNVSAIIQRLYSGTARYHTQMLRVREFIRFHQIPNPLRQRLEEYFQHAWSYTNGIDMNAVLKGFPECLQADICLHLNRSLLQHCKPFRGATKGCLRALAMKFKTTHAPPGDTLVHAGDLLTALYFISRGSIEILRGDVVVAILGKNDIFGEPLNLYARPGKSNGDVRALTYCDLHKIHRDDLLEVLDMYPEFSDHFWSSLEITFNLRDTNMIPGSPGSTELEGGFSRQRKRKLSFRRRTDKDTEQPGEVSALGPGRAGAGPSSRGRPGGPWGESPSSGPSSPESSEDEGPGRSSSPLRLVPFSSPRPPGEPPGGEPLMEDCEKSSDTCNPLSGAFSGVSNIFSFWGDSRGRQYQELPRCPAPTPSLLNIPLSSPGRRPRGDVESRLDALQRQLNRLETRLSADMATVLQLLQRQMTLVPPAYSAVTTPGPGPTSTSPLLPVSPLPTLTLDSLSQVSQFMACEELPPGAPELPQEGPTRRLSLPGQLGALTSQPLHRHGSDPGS
row,SMILES,"hERG current change (%, negative = inhibition) at 10uM [%]"
1,CCOc1nc(Nc2cc(Cl)ccc2OC)nc(OCC)n1,19.7
2,Cc1ccc(S(=O)(=O)/N=C/N(C)C)cc1,0.768
3,Cc1cc(NC(=O)C2CCCN2C(=O)Nc2cccc(Cl)c2)ccc1-n1cnnn1 (stereo not drawn),-48.3
4,CCc1c(O)nc(SCC(=O)Nc2cc(C)on2)n(-c2ccccc2)c1=O,3.39
5,CCC1=NN2C(=N)/C(=C/c3cc(C)n(-c4ccccc4)c3C)C(=O)N=C2S1,16.2
6,COc1cc(CN2CCC(Cc3ccccc3)CC2)c([N+](=O)[O-])cc1OC,0.589
7,COc1ccc(CNC(=O)[C@H](Cc2ccccc2)NC(=O)C2CCN(C(=O)[C@H](C)N)CC2)cc1,-2.78
8,CN(C)c1ccc(C(=O)/C=C/c2ccccc2)cc1,8.65
9,Cc1ccccc1CS(=O)(=O)CCC(=O)NCCN1CCN(c2cccc(Cl)c2)CC1,-42.5
10,CCOC(=O)c1ccc(NC(=O)CSc2nc(=O)n3cccc(C)c3n2)cc1,-21.9
11,COc1ccc(OC)c(N(CC(=O)NCCSCc2ccco2)S(=O)(=O)c2ccccc2)c1,-69.2
12,COc1ccc(-c2ccc(=O)n(Cc3ccccc3)n2)cc1,-5.74
13,CCCOc1ccc(OCCN2CCCC(C)C2)cc1.O=C(O)C(=O)O (stereo not drawn),-52.2
14,CCNCCOC(c1ccccc1)c1ccccc1.Cl,-31.8
15,COc1ccc(NC(=O)COC(=O)Cc2c(F)cccc2Cl)cc1,-0.319
16,CCc1ccc(CNCc2ccc(F)cc2)cc1,-21
17,CNC(=O)c1cc2cc(Cc3ccccc3Cl)ccc2oc1=O,1.75
18,CCCCCCn1c(N2CCN(c3ccccc3)CC2)nc2c1c(=O)[nH]c(=O)n2C,-32.6
19,COc1ccc(C(C(=O)NC2CCCC2)N(Cc2cccnc2)C(=O)Cc2cccs2)cc1OC (stereo not drawn),-1.66
20,COC(=O)N/N=C/c1cc(Cl)cc(Cl)c1OCc1ccc(F)cc1,3.82
21,CC(=O)Nc1ccc(S(=O)(=O)N(C)Cc2ccccc2)cc1,-12.7
22,CCOC(=O)[C@H]1[C@H]2COc3ccc(OC)cc3[C@@H]2N2C(=O)CN(Cc3ccc(F)cc3)C(=O)[C@@]12C,-26.5

row,SMILES,"hERG current change (%, negative = inhibition) at 10uM [%]"
1,CCN(CC)S(=O)(=O)c1cccc(-c2n[nH]c(=S)n2CC(C)C)c1,6.22
2,Br.CCCCCCCCCCn1c2c(c(=N)c3c1CCC3)CCC2,-78.9
3,CCN(CC)S(=O)(=O)c1ccc(Oc2cccc(C(C)=O)c2)nc1,-65.5
4,CN(CC(=O)Nc1cccc(F)c1)C(=O)c1ccc(N2CCCCC2)c([N+](=O)[O-])c1,-8.94
5,COCCCNC(=S)N(Cc1cccnc1)Cc1ccc(OC)c(OC)c1,12.4
6,O=C(NCC(=O)N1CCN(C(=O)c2ccco2)CC1)c1ccc(Cl)cc1,-34.1
7,O=C(c1cc(COc2ccc(F)c(F)c2)on1)N1CCOCC1,5.02
8,Cc1cc(C)cc(NC(=S)NCCCO)c1,-0.803
9,O=C(OCc1ccccc1F)c1ccc2c(c1)-c1ccccc1C2=O,16.4
10,CCn1ccnc1CN(C)Cc1cn(-c2ccccc2)nc1-c1ccc(OC)cc1F,-44.9
11,C=CCn1c(SCC(=O)NC2CC2)nnc1-c1cccc(OC)c1,2.24
12,O=C1c2ccccc2N2C(=O)c3ccccc3C2N1Cc1ccccc1 (stereo not drawn),-57.9
13,O=C(NCc1cccnc1)C1c2ccccc2C(=O)N1C1CCCCCC1 (stereo not drawn),2.21
14,COc1ccc(-c2cc(=Nc3c(C)n(C)n(-c4ccccc4)c3=O)c3ccccc3o2)cc1,-68.1
15,O=C(Nc1cccc(C(=O)N2CCCC2)c1)c1ccccc1,2.2
16,CSc1nc2sc(-c3ccccc3)cc2c(=O)n1N,17.4
17,Cc1ccc2sc(N(CCN(C)C)C(=O)c3ccc4ccccc4c3)nc2c1C.Cl,18.7
18,CN(CC(O)COc1ccccc1F)C1CCCCC1.Cl (stereo not drawn),2.08
19,O=C(CCN1CCN(c2ccc(Cl)cc2)CC1)Nc1nccs1,-13.3
20,O=C(CNC(=O)c1ccccc1)NCCc1ccc(O)c(O)c1,1.15
21,Cc1ccc(-c2noc(CN3CCN(c4ccccc4F)CC3)n2)cc1,8.71
22,O=C(Nc1ccnn1C1CCN(Cc2cccc(OCCO)c2)CC1)c1cccc(F)c1,-12.3

row,SMILES,"hERG current change (%, negative = inhibition) at 10uM [%]"
1,COc1cc(/C=N/N2CCN(c3ccccc3)CC2)cc(OC)c1OC(C)=O,-39.4
2,CCOc1ccc(CCNC(=O)CN2C(=O)COc3ccc(S(=O)(=O)N4CCOCC4)cc32)cc1,-6.84
3,COc1ccc(CCC(=O)NNC(=O)c2ccc(F)cc2)cc1,6.02
4,Cc1nn(Cc2ccc(C(=O)NC3CCCCC3)o2)c(C)c1Br,-34.6
5,CCN(CC)CCN(C(=O)c1ccc2c(c1)CCCC2)c1nc2ccc(F)cc2s1.Cl,-1.94
6,Cc1nc(C(=O)Nc2ccc(F)cc2)nn1-c1ccc([N+](=O)[O-])cc1,-67.4
7,CCOC(=O)C1CCN(C(=O)c2cccc(C(=O)N3CCC(C(=O)OCC)CC3)c2)CC1,4.75
8,Cc1ccc(NC(=O)C(=O)NCc2ccc(/C=N/NC(=O)c3c(C)nc4cc(C)ccn34)o2)cc1,-64
9,CCOc1ncccc1C(=O)OCC(=O)c1ccccc1Br,0.975
10,C=CC1CN2CCC1CC2[C@@H](OC(=O)c1ccc(OC)cc1)c1ccnc2ccccc12 (stereo partly drawn),-37.3
11,CCn1cc(/C=C(\NC(=O)c2ccccc2Cl)C(=O)N2CCOCC2)c2ccccc21,-2.35
12,O=C(CCCCl)Nc1c2c(nn1-c1ccccc1)CSC2,-0.0485
13,COc1ccc(CCCNC(=O)C2CCC(=O)N(CCc3cccc(F)c3)C2)cc1 (stereo not drawn),-53.1
14,O=C1[C@@H]2[C@H](C(=O)N1n1cnnc1)[C@H]1C=C[C@@H]2C1,11.5
15,CCOC(=O)C1(CC2CCCCO2)CCN(Cc2nccn2-c2cccc(C)c2)CC1 (stereo not drawn),13.2
16,COc1ccc(C(NC(=O)CN2CCCCCC2)c2ccc(OC)cc2)cc1,-65.9
17,Cc1cccc(-c2nn(-c3ccccc3)cc2C(=O)NCC(c2cccs2)N2CCOCC2)c1 (stereo not drawn),-4.33
18,CC(=O)c1ccc(NS(=O)(=O)Cc2ccccc2)cc1,3.41
19,CCN(CC)S(=O)(=O)c1ccc(NS(=O)(=O)c2cccc(C)c2)cc1,-20.4
20,Cc1cc(NC(=O)c2cccc(S(=O)(=O)N3CCC(C)CC3)c2)no1,0.978
21,COc1ccc(/C=N/NC(=O)CC(=O)NC2CCCCC2)cc1,5.89
22,CC(C)c1ccc(/C=C(\c2nc3ccccc3[nH]2)S(=O)(=O)c2ccccc2)cc1,8.64

row,SMILES,"hERG current change (%, negative = inhibition) at 10uM [%]"
1,O=C(O)c1cccc(CSc2nnc(-c3ccc(Cl)cc3)o2)c1,12.5
2,O=C1C=C(c2ccc(-c3ccccc3)cc2)C[C@@H](c2ccc(F)cc2)C1,6.67
3,COc1ccc(-n2nc(C(=O)NCC(=O)NCCCN3CCC(C)CC3)c3ccccc3c2=O)cc1Cl,-74.2
4,COc1cc(NC(=O)CC(C)n2ccnc2)cc(OC)c1 (stereo not drawn),10.7
5,CCC(C)c1ccccc1N1CC(C(=O)NCCC2=CCCCC2)CC1=O (stereo not drawn),8.97
6,Br.CCCN(CCC)C1CCc2ccc(O)cc2C1 (stereo not drawn),-70
7,CCCN1CCC(=O)N([C@H](COc2ccccc2)c2ccccc2)CC1,-78.2
8,O=C(Cn1cnc2scc(-c3ccccc3)c2c1=O)NCc1ccco1,-24.9
9,CC(OC(=O)/C=C/c1ccco1)C(=O)NC1CCCCC1C (stereo not drawn),-3.2
10,Cc1cc(Nc2ccc3c(c2)OCCO3)n2nc(C)nc2n1,-9.32
11,Cc1ccc(OCC(=O)Nc2ccc(N3CCN(C(=O)c4ccc(C)cc4)CC3)cc2)cc1,9.99
12,CCCCc1nc(S(=O)(=O)c2ccc(Cl)cc2)c(N2CCOCC2)o1,-69.6
13,CN(C)c1ncc(CN2CCC(CO)(CCCc3ccccc3)CC2)s1,-51.3
14,Cc1cc(CN(C)C(=O)c2ccc(OC3CCN(Cc4ccccn4)CC3)cc2)on1,-37.7
15,CN1CCN(C(=O)c2ccc3c(c2)N(Cc2ccccc2F)C(=O)c2ccccc2S3=O)CC1 (stereo not drawn),5.05
16,Cc1cccc(CN2C(=O)/C(=C\c3ccc(C(=O)NCCCN4CCN(C)CC4)cc3)Oc3ccccc32)c1,-4.13
17,COc1ccc([N+](=O)[O-])cc1NC(=O)C1CCCN1S(=O)(=O)c1cccs1 (stereo not drawn),-18.1
18,Cc1cc(N(C)Cc2ccccc2)nc(-c2ccccc2)n1,-24.1
19,CC1CCCCN1CCNC(=O)C1CCCN(c2ncnc3c2nc2n3CCCCC2)C1 (stereo not drawn),-14.3
20,COCCn1c(CN(C)Cc2ccccc2)nc2c1c(=O)n(C)c(=O)n2C,-6.15
21,Cc1ccccc1-c1nc(CN2CCC(C(=O)N3CCN(c4ccccn4)CC3)CC2)c(C)o1,-62
